A selection: hits, their analogues and other compounds. The true share with any hit is near 5.4%.
Calb FLC – C. albicans growth modulation with fluconazole; growth inhibition, % (test concentration not listed); 0.57% of 300,000 active; AID 1979; C. albicans CaCi-2 (fluconazole-resistant clinical isolate) + fluconazole, Alamar Blue growth, 48 h;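 active means growth inhibition above about 58% in most replicates, limit read from the data, passing the limit was not always enough; inconclusive means exactly half the replicates above a set limit; inactive means most replicates below a set limit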;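 further: all wells also contain fluconazole at 8 µg/ml as a sub-toxic cotreatment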
Beta cell apopt – beta cell apoptosis inhibition; INS-1E cytokine-induced death, ATP luminescence, 48 h; percent of positive-control rescue, neutral wells zero; protection from apoptosis, % (concentration not given with the values); 0.8% of 300,000 active; AID 435005;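 active means Every replicate reaches about 75%, or at least half do and their mean reaches it too, limit read from the data; inconclusive means At least half of replicates reach the limit but their mean does not; inactive means Under half of replicates reach the limit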;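 further: higher means more ATP so stronger rescue from cytokine killing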
MPTP block – permeability transition pore inhibition; 1.4% of 360,000 active; AID 602449; inhibition, % at 10 µM; isolated mouse mitochondria, Ca2+ swelling absorbance, 30 min;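 active means inhibition of 50% or more, scaled per plate between neutral and stimulator controls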
Mdm2 MdmX PPI – disrupts the human Mdm2-MdmX interaction. 3% of 330,000 active. O15151+Q00987. AID 485346. inhibition, % at 8 µM. SaOS-2 split-luciferase Mdm2/MdmX complementation, luminescence;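 active means inhibition of at least 50% at 8 µM in the primary screen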
Target sequence (O15151 whole entry, looked up): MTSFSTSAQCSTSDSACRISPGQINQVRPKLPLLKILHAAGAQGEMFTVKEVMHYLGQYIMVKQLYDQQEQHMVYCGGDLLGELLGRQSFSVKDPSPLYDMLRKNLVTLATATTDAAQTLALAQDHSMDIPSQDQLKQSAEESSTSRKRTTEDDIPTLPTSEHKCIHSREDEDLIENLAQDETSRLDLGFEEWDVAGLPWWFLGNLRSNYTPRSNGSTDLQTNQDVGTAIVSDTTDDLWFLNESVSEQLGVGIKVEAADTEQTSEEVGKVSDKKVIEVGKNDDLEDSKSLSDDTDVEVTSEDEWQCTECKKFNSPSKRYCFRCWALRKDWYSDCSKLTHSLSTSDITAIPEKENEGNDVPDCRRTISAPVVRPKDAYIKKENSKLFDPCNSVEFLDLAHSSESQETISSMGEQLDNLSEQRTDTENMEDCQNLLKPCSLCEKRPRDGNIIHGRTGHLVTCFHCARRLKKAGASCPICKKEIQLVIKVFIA
Target sequence (Q00987 whole entry, looked up): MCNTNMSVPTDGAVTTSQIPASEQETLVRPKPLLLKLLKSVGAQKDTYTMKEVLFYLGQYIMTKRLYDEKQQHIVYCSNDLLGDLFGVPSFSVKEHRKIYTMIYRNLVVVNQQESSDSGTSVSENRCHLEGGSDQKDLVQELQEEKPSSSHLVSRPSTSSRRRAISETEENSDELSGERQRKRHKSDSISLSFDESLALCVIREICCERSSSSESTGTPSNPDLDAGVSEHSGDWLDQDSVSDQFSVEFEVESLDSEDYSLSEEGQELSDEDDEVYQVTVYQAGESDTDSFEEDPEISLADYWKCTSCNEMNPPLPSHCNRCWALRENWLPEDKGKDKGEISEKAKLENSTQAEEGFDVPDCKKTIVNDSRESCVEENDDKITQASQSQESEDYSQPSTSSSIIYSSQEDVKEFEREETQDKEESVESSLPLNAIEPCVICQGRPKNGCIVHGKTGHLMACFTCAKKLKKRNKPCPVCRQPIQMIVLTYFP
CSC inhib – blocks cancer stem cells; AID 2717; 1.1% of 300,000 active; cancer stem cell-like cells viability, luminescence; inhibition, % at 7.5 µM; in the data active means inhibition above about 75%; inconclusive means no clear call, values can overlap the other calls; tested in HMLE shEcad cells
SKKanGAS inh – blocks kanamycin growth of S. pyogenes SKKanGAS strain; BacTiter-Glo, 6 h; AID 1662; inhibition, % at 7.5 µM; 1.3% of 300,000 active;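 active means mean replicate score, as percent of positive control median, at least 50; inconclusive means mean below 50 but one replicate at or above 50; inactive means mean and every replicate below 50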;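 further: strain carries kanamycin resistance gene driven by streptokinase promoter and grows in 40 µg/ml kanamycin; loss of luminescence reflects streptokinase promoter inhibition or plain growth inhibition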
Large screens that a line does not name were inactive.

COc1ccc(/C=C/C(=O)Nc2ccccc2C(N)=O)cc1S(=O)(=O)N1CCOCC1	none (no result: Calb FLC, Beta cell apopt, CSC inhib, SKKanGAS inh)
COc1ccc2c(c1OC)C(=O)N1N=C(c3ccc(O)cc3)CC21 (configuration not stated)	Calb FLC 94
CN(C)CCNC(=O)c1sc2nc(-c3ccccc3)cc(C(F)(F)F)c2c1N	CSC inhib 78
COc1ccc(C2C3=C(CC(C)(C)CC3=O)Oc3ncn(CC(C)C)c(=N)c32)cc1 (configuration not stated)	none
COC(=O)c1ccc(NC(=O)c2cccnc2)cc1	Beta cell apopt 110
CCc1ccc2oc(-c3ccc(OC)cc3)cc(=Nc3c(C)n(C)n(-c4ccccc4)c3=O)c2c1	Calb FLC 71.3
Cc1ccc2cc(CN(Cc3cccs3)C(=O)c3ccco3)c3nnnn3c2c1C	SKKanGAS inh 63 (no result: MPTP block)
O=C(Cn1nnc(-c2ccc(N3CCOCC3)cc2)n1)OC1CCCCC1	none
CN(CC1CCCO1)S(=O)(=O)c1ccc(C(=O)Nc2nnc(-c3ccccc3)o2)cc1 (configuration not stated)	SKKanGAS inh 84
Cc1noc(C)c1COc1cccc(C(=O)Nc2ccc(OCc3ccccc3)cc2)c1	CSC inhib 98
CCCCn1c(C2CCCCC2)nc2cc3[nH]c(=O)c(C(C)C)nc3cc21	CSC inhib 81 (no result: Beta cell apopt)
c1cnc(N2CCN(Cc3c[nH]c4ccccc34)CC2)nc1	Beta cell apopt 106
CCn1c(=O)n(CC)c2cc(N3CCCC3)c(NC(=O)c3ccc(C)cc3)cc21	none
CCN(c1ccccc1)S(=O)(=O)c1ccc(Cl)c(NC(=O)CN2C(=O)NC3(CCCC3)C2=O)c1	Calb FLC 96
Cc1ccccc1N1CCN(c2ccc(NC(=O)C3CCCCC3C(=O)O)cc2)CC1 (configuration not stated)	CSC inhib 79
COc1c(OC(C)=O)ccc(/C=C/c2ccc3cccc(OC)c3n2)c1[N+](=O)[O-]	none (no result: Beta cell apopt, CSC inhib)
O=C(c1cccc(S(=O)(=O)Nc2ccccc2Cl)c1)N1CCC1	none
CCOC(=O)NC(=O)/C(C#N)=N/Nc1ccc(F)cc1	none
O=C(O)COn1c(-c2ccccc2)nc2ccc([N+](=O)[O-])cc21	none
CCOC(=O)c1cccc(NC(=O)CCc2nc(-c3ccc(C)cc3)no2)c1	none
COc1cc2nc(SCc3ccc(Cl)cc3Cl)n(Cc3cccs3)c(=N)c2cc1OC	Calb FLC 80.8
S=C(NCCc1ccc(Cl)cc1)NCc1ccco1	none
C=CCNC(=O)c1onc(CS(=O)(=O)c2cc(C)cc(C)c2)c1C(=O)NCC=C	none
Cc1nnc(Sc2nc3ccccc3o2)c2ccccc12	none
O=C(/C=C/c1ccc(Cl)cc1)N(Cc1cccs1)C1CCS(=O)(=O)C1 (configuration not stated)	none
Cc1cc(C)cc(-n2c(C)cc(/C=C3\C(=N)N4N=C(CC(C)C)SC4=NC3=O)c2C)c1	CSC inhib 103, SKKanGAS inh 69
CC(C)C[C@@H](COCc1ccc([N+](=O)[O-])cc1)N1CCN(C(=O)c2ccc(C(F)(F)F)cc2)CCC1=O	none (no result: Calb FLC, Beta cell apopt, Mdm2 MdmX PPI, CSC inhib, SKKanGAS inh)
COC(=O)C(CC(=O)c1ccc(Br)cc1)n1cccn1 (configuration not stated)	none
COc1cc2nc(Nc3ccc(F)cc3)nc(N)c2cc1OC	none
Cc1c(C(=O)NNC(=O)c2ccccc2O)oc2ccc(Br)cc12	SKKanGAS inh 108 (no result: Calb FLC, Mdm2 MdmX PPI)
O=C(COc1ccc([N+](=O)[O-])cc1)Nc1ccc(C(=O)NCc2cccnc2)cc1	Beta cell apopt 101
CC(=O)Nc1ccc(C(=O)NC2CCCC2)cc1	none (no result: Calb FLC, SKKanGAS inh)
COc1cc(C(=O)OCC(=O)Nc2cc(C)on2)ccc1OCc1ccccc1Cl	none
CCn1c2ccccc2c2nc3ccccc3nc21	Calb FLC inconclusive
CC(/C=C1\SC(=S)N(CCCC(=O)Nc2ccc(C(=O)O)cc2)C1=O)=C\c1ccccc1	SKKanGAS inh 121 (no result: CSC inhib)
COc1cccc(OCc2cc(C(=O)N(C)C3CC(C)(C)NC(C)(C)C3)no2)c1	none
CCC1(C)Cc2c(sc3nc(SC)[nH]c(=S)c23)CO1 (configuration not stated)	SKKanGAS inh 85 (no result: Beta cell apopt, MPTP block, CSC inhib)
COc1ccc(O)c(C(=O)c2cnc3nc4ccccc4n3c2)c1	Beta cell apopt 83.3 (no result: Mdm2 MdmX PPI)
COc1ccc([C@H]2Oc3cc(O)cc(O)c3C(=O)C2[C@@H]2C(=O)c3c(O)cc(O)cc3O[C@@H]2c2ccc(OC)cc2)cc1 (some centres not stated)	CSC inhib 142.4, SKKanGAS inh 100.2 (no result: MPTP block)
CC(=O)Nc1ccc(/C=C/c2noc(-c3ccccc3O)n2)cc1	none

Screening results: PubChem, several laboratories
